Test results reported in the supplement of paper PMC8540655.
A number with no mark means an inactive call.

tested on: Aedes aegypti larvae; test: larval motility relative to same well at 0 h (fraction); higher = more motile (less active compound), active = 0.4 or less; conditions: 10 µM; 2 h
Procedure, shortened: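 With INVAPP, 200 frames at 100 ms intervals were captured at 0, 2 and 24 h from 96-well plates holding about 10 Aedes aegypti larvae per well (100 µL). The larvae were 18–24 h old, hatched at 25 °C in pond salt solution with yeast, and compounds were added at 10 µM with 1% v/v DMSO, with solvent and larvicide control wells on each plate. For relative motility, each well's score is divided by that well's baseline score, and the median over three independent larval batches is given.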

Compared with COCCn1cnc2c(=O)[nH]c(Nc3ccccc3)nc21, Cc1c[nH]c(=O)nc1NCc1ccccc1 is higher in larval motility: 0.921 for the first, 1.16 for the second.

First: O=[N+]([O-])/C(Br)=C/c1ccc(Br)o1
Second: O=[N+]([O-])c1cn(Cc2nc(O)nc(O)c2Br)cn1
The larval motility of the first is higher: 1.13 for the first, 0.834 for the second.

First: O=C(Cc1ccccc1F)Nc1nc2ccccc2[nH]1
Second: COC(=O)Nc1nc2cc(Sc3ccccc3)ccc2[nH]1
The larval motility of the first is lower: 0.888 for the first, 0.997 for the second.

Compared with CCc1nc(N)nc(N)c1C#CCc1ccccc1, Nc1nc(N)c2c(Sc3ccccc3)cccc2n1 is higher in larval motility: 0.589 for the first, 1.24 for the second.

First: C=C(C)n1c(=O)n(Cc2ccccc2C)c2ccccc21
Second: O=c1cc(OCc2ccccc2)ccn1Cc1ccccc1
The larval motility of the first is higher: 1.39 for the first, 1.27 for the second.

Going from O=C(CP(=O)(O)O)NCCc1cccc(Oc2ccccc2)c1 to O=C(Nc1ccccc1C(=O)O)c1cccc(Oc2ccccc2)c1, the larval motility falls from 2.12 to 0.522.

Going from COc1cc(Cc2cc(N)nc(N)n2)cc(OC)c1OC to COc1c(F)c(F)cc2c(=O)c(C(=O)O)cn(C3CC3)c12, the larval motility falls from 0.774 to 0.765.

Compared with Cc1cc(C)n(O)c(=O)c1, Cc1onc(-c2ccccc2Cl)c1C(=O)N[C@@H]1C(=O)N2[C@@H]1SC(C)(C)[C@@H]2C(=O)O is higher in larval motility: 0.846 for the first, 1.22 for the second.

First: COc1ccc(NS(=O)(=O)c2ccc(Cl)s2)cn1
Second: CC(=O)Oc1ccccc1C(=O)Nc1ncc([N+](=O)[O-])s1
The larval motility of the first is lower: 0.931 for the first, 1.58 for the second.

Compared with CC(=O)N1c2ccccc2NC2=C(C(=O)CC(C)(C)C2)C1c1ccc(OCc2ccccc2)cc1 (stereo not given), CCc1ccc(C2CC(C(F)(F)F)n3ncc(C(=O)NCc4ccc(OC)cc4)c3N2)cc1 (stereo not given) is lower in larval motility: 1.49 for the first, 0.923 for the second.

Compared with O=C(O)CSc1cc(NS(=O)(=O)c2cccc3cccnc23)c2ccccc2c1O, CC(C)(C)NC(=O)[C@@H]1CN(Cc2cnc3occc3c2)CCN1C[C@@H](O)C[C@@H](Cc1ccccc1)C(=O)N[C@H]1c2ccccc2C[C@H]1O is lower in larval motility: 0.969 for the first, 0.857 for the second.

Going from N=c1n(CCN2CCCCC2)c2ccccc2n1CC(O)COc1ccc(Cl)cc1Cl (stereo not given) to CC(=O)N1CCN(c2ccc(OCC3COC(Cn4ccnc4)(c4ccc(Cl)cc4Cl)O3)cc2)CC1 (stereo not given), the larval motility falls from 1.02 to 0.527.

Going from COC1CC2CCC(C)C(O)(O2)C(=O)C(=O)N2CCCCC2C(=O)OC(C(C)CC2CCC(OCCO)C(OC)C2)CC(=O)C(C)/C=C(\C)C(O)C(OC)C(=O)C(C)CC(C)/C=C/C=C/C=C/1C (stereo not given) to O=C(c1nc2c(C(F)(F)F)cc(C3CC3)cn2c1Cl)N1CCN([C@H]2CC[C@H](O)CC2)C(=O)C1, the larval motility falls from 0.921 to 0.697.

Going from CCC[C@@H]1C[C@@H](C(=O)N[C@@H]([C@H]2O[C@H](SC)[C@H](O)[C@@H](O)[C@H]2O)[C@H](C)Cl)N(C)C1 to CCCCCc1ccc(C(=O)NCCn2cc(CCCCCc3cnc(N)[nH]3)nn2)cc1, the larval motility falls from 0.804 to 0.643.

Going from Nc1nc(O)ncc1F to Nc1nnc(-c2ccc(Cl)cc2)s1, the larval motility rises from 0.641 to 0.916.

Going from O=C(CCCC(F)(F)F)N1CCC(c2nc(-c3nccs3)no2)CC1 to O=C(O)[C@H]1C2CCC(CC2)[C@@H]1Nc1nc(-c2c[nH]c3ncc(F)cc23)ncc1F, the larval motility rises from 0.824 to 0.877.

Going from Cc1ncc([N+](=O)[O-])n1CC(O)CN1CCOCC1 (stereo not given) to O=C(O)c1ccccc1Sc1ncnc2sc3c(c12)CCC3, the larval motility falls from 1.3 to 0.968.

Compared with O=C(O)CCNC(=O)c1ccccc1, O=C(CC1Sc2ncnn2C1=O)Nc1ccc(Br)cc1 (stereo not given) is lower in larval motility: 0.977 for the first, 0.859 for the second.

Compared with CCOC(=O)Nc1cc(NC(C)CC(C)CN(CC)CC)c2nc(-c3ccccc3)c(-c3ccccc3)nc2n1 (stereo not given), CC1=C(/C=C/C(C)=C/C=C/C(C)=C/C(=O)Nc2ccc(O)cc2)C(C)(C)CCC1 is higher in larval motility: 0.848 for the first, 0.95 for the second.

Going from CC1(C)[C@H](C(=O)O)N2C(=O)C[C@H]2S1(=O)=O to Nc1nnnn1CCOc1c2[nH]c3ccc(Cl)cc3c2cc2c1[nH]c1ccc(Cl)cc12, the larval motility falls from 0.965 to 0.958.

same assay, conditions: 10 µM; 24 h

Going from COCCn1cnc2c(=O)[nH]c(Nc3ccccc3)nc21 to Cc1c[nH]c(=O)nc1NCc1ccccc1, the larval motility rises from 0.552 to 0.91.

Going from O=[N+]([O-])/C(Br)=C/c1ccc(Br)o1 to O=[N+]([O-])c1cn(Cc2nc(O)nc(O)c2Br)cn1, the larval motility falls from 0.796 to 0.417.

First: O=C(Cc1ccccc1F)Nc1nc2ccccc2[nH]1
Second: C=C(C)n1c(=O)n(Cc2ccccc2C)c2ccccc21
The larval motility of the first is lower: 0.669 for the first, 0.851 for the second.

Going from CCc1nc(N)nc(N)c1C#CCc1ccccc1 to Nc1nc(N)c2c(Sc3ccccc3)cccc2n1, the larval motility rises from 0.658 to 0.982.

Going from O=C(CP(=O)(O)O)NCCc1cccc(Oc2ccccc2)c1 to O=C(Nc1ccccc1C(=O)O)c1cccc(Oc2ccccc2)c1, the larval motility rises from 1.06 to 1.44.

First: COc1cc(Cc2cc(N)nc(N)n2)cc(OC)c1OC
Second: COc1c(F)c(F)cc2c(=O)c(C(=O)O)cn(C3CC3)c12
The larval motility of the first is higher: 1.44 for the first, 1.08 for the second.

Compared with Cc1cc(C)n(O)c(=O)c1, Cc1onc(-c2ccccc2Cl)c1C(=O)N[C@@H]1C(=O)N2[C@@H]1SC(C)(C)[C@@H]2C(=O)O is higher in larval motility: 0.863 for the first, 1.24 for the second.

Going from COc1ccc(NS(=O)(=O)c2ccc(Cl)s2)cn1 to CC(=O)Oc1ccccc1C(=O)Nc1ncc([N+](=O)[O-])s1, the larval motility falls from 1.43 to 0.824.

Compared with CC(=O)N1c2ccccc2NC2=C(C(=O)CC(C)(C)C2)C1c1ccc(OCc2ccccc2)cc1 (stereo not given), O=c1cc(OCc2ccccc2)ccn1Cc1ccccc1 is higher in larval motility: 1.55 for the first, 1.69 for the second.

Going from O=C(O)CSc1cc(NS(=O)(=O)c2cccc3cccnc23)c2ccccc2c1O to CC(C)(C)NC(=O)[C@@H]1CN(Cc2cnc3occc3c2)CCN1C[C@@H](O)C[C@@H](Cc1ccccc1)C(=O)N[C@H]1c2ccccc2C[C@H]1O, the larval motility rises from 0.675 to 0.932.

Going from N=c1n(CCN2CCCCC2)c2ccccc2n1CC(O)COc1ccc(Cl)cc1Cl (stereo not given) to CC(=O)N1CCN(c2ccc(OCC3COC(Cn4ccnc4)(c4ccc(Cl)cc4Cl)O3)cc2)CC1 (stereo not given), the larval motility rises from 0.502 to 1.14.

Compared with COC1CC2CCC(C)C(O)(O2)C(=O)C(=O)N2CCCCC2C(=O)OC(C(C)CC2CCC(OCCO)C(OC)C2)CC(=O)C(C)/C=C(\C)C(O)C(OC)C(=O)C(C)CC(C)/C=C/C=C/C=C/1C (stereo not given), O=C(c1nc2c(C(F)(F)F)cc(C3CC3)cn2c1Cl)N1CCN([C@H]2CC[C@H](O)CC2)C(=O)C1 is lower in larval motility: 1.02 for the first, 0.894 for the second.

Compared with CCC[C@@H]1C[C@@H](C(=O)N[C@@H]([C@H]2O[C@H](SC)[C@H](O)[C@@H](O)[C@H]2O)[C@H](C)Cl)N(C)C1, CCc1ccc(C2CC(C(F)(F)F)n3ncc(C(=O)NCc4ccc(OC)cc4)c3N2)cc1 (stereo not given) is higher in larval motility: 0.885 for the first, 1.29 for the second.

Compared with Nc1nc(O)ncc1F, Nc1nnc(-c2ccc(Cl)cc2)s1 is lower in larval motility: 1.04 for the first, 0.877 for the second.

Going from O=C(CCCC(F)(F)F)N1CCC(c2nc(-c3nccs3)no2)CC1 to O=C(O)[C@H]1C2CCC(CC2)[C@@H]1Nc1nc(-c2c[nH]c3ncc(F)cc23)ncc1F, the larval motility rises from 1.08 to 1.17.

Compared with Cc1ncc([N+](=O)[O-])n1CC(O)CN1CCOCC1 (stereo not given), O=C(O)c1ccccc1Sc1ncnc2sc3c(c12)CCC3 is lower in larval motility: 0.789 for the first, 0.722 for the second.

Compared with CCCCCc1ccc(C(=O)NCCn2cc(CCCCCc3cnc(N)[nH]3)nn2)cc1, Nc1nnnn1CCOc1c2[nH]c3ccc(Cl)cc3c2cc2c1[nH]c1ccc(Cl)cc12 is higher in larval motility: 0.914 for the first, 1.16 for the second.

Going from O=C(O)CCNC(=O)c1ccccc1 to O=C(CC1Sc2ncnn2C1=O)Nc1ccc(Br)cc1 (stereo not given), the larval motility falls from 1.03 to 0.722.

Compared with CCOC(=O)Nc1cc(NC(C)CC(C)CN(CC)CC)c2nc(-c3ccccc3)c(-c3ccccc3)nc2n1 (stereo not given), CC1=C(/C=C/C(C)=C/C=C/C(C)=C/C(=O)Nc2ccc(O)cc2)C(C)(C)CCC1 is lower in larval motility: 1.04 for the first, 0.595 for the second.

In the case of CC1(C)[C@H](C(=O)O)N2C(=O)C[C@H]2S1(=O)=O, the larval motility is reported as 1.35.

For COC(=O)Nc1nc2cc(Sc3ccccc3)ccc2[nH]1, the larval motility was 0.306 (active).
